Source: PubChem BioAssay (The Scripps Research Institute Molecular Screening Center)
An excerpt weighted towards active compounds, which were near 3.5% of everything screened.
TEAD-YAP block: TEAD-YAP interaction inhibition; AID 1259422; inhibition, % at 9.12 µM; 1.4% of 640,000 active; HEK-TIYL cells, TEAD-Gal4/YAP UAS-luciferase luminescence; in the data active = inhibition above about 32%
GPR151 ag: human GPR151 activation; PathHunter beta-arrestin GPR151 cells, luminescence; activation, % at 11.2 µM; 1% of 650,000 active; AID 1508602; in the data active = activation above about 4.9%
Target sequence (Q8TDV0 whole entry, looked up): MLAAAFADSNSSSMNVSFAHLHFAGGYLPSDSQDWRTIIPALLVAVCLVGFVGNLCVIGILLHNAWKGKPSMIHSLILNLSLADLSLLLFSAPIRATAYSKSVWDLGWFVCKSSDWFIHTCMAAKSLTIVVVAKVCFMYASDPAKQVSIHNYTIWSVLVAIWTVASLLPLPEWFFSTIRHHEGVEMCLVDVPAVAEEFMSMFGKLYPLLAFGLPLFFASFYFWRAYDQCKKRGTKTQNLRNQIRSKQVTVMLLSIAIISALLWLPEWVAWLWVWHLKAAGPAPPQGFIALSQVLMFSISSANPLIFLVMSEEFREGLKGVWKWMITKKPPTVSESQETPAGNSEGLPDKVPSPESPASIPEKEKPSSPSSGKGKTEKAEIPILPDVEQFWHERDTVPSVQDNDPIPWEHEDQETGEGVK
FBW7 activator: activators of human E3 ligase FBW7. Q969H0. AlphaScreen FBW7–phospho-cyclin E peptide binding, activator screen. normalized activity (activation), % at 26.1 µM. 0.13% of 650,000 active. AID 1259310; in the data active = normalized activity above about 1.9%;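 also: purified mutant Fbw7 with reduced substrate affinity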
MITF primary: human MITF inhibition, primary screen. AID 1259374. AlphaScreen MITF homodimerization, bead proximity signal. 0.91% of 650,000 active. O75030. inhibition, % at 2.6 µM; in the data active = inhibition above about 50%
GPR151 confirm: confirmation of human GPR151 activators. activation, % at 11.2 µM. GPR151 PathHunter beta-arrestin cells, luminescence, 90 min; % of EA-reagent control over plate median. 6,700 tested, under 10 active. shares compounds with GPR151 ag;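 active = mean percent activation across replicates above the confirmation screen cutoff of 4.91%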
GPR119 ag: counter-screen for GPR151 activators: effect on human GPR119 | shares compounds with GPR151 ag | GPR119 PathHunter beta-arrestin cells, luminescence, 90 min; 0 = compound-well median, 100 = enzyme-acceptor control | activation, % at 11.2 µM | 0.3% of 6,700 active;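 active = mean percent activation in the counterscreen above 29.09%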;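 also: counterscreen on off-target GPR119 to flag nonselective hits from the GPR151 activator screen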
Numbers stand for hits; i = inactive; nt = no result given.

SMILES | TEAD-YAP block | GPR151 ag | FBW7 activator | MITF primary | GPR151 confirm | GPR119 ag
O=C(Nc1ccccc1Cl)C1CCCCC1 | i | i | i | i | nt | nt
COCCCNC(=O)c1ccc2c(c1)NC(=O)/C(=C\c1ccc(OC)cc1)S2 | i | 7.2 | i | i | i | i
CN(Cc1nnc(-c2ccccc2)o1)Cc1cc(-c2ncccn2)ccc1O | i | 10.8 | i | i | i | i
O=C(c1cc(Cl)ccc1Cl)n1cnc2ccccc21 | i | i | i | i | nt | nt
Cc1c(N=Cc2ccccc2)cc([N+](=O)[O-])cc1[N+](=O)[O-] | i | 5.3 | i | i | i | i
Cc1ccc(NC(=O)C2CC3CCCN3C23C(=O)N(C)c2ccccc23)cc1C (configuration not stated) | i | i | i | i | nt | nt
CC(=O)Nc1ccc(NC(=O)C2CC(=O)N(c3ccc(Br)cc3)C2)cc1 (configuration not stated) | i | 8.5 | i | i | i | i
CCc1ccccc1N(C)C(=O)c1cc2cc(OC)ccc2oc1=O | i | 5.9 | i | i | i | i
Cc1cc(NC(=O)CCN2N=C(c3ccccc3)CCC2=O)no1 | i | i | i | i | nt | nt
Cn1c(SCC(=O)Nc2ccc(C(N)=O)cc2)nnc1-c1ccncc1 | i | i | i | i | nt | nt
COc1ccc(/C(N)=N/OC(=O)c2ccc(OC(C)=O)cc2)cc1OC | i | i | i | i | nt | nt
Cc1[nH]c2ccc(F)cc2c1CCNC(=O)c1cccc([N+](=O)[O-])c1 | i | i | i | i | nt | nt
CC[n+]1c(/C=C/N(C)c2ccccc2)oc(-c2ccccc2)c1-c1ccccc1 | 92 | 5.7 | i | i | i | i
O=C1OC(c2ccc(I)cc2)=N/C1=C\c1cccc2ccccc12 | i | i | i | i | nt | nt
COc1ccc(C(=O)N(Cc2cccs2)C2CC(C)(C)NC(C)(C)C2)cc1 | i | 7.4 | i | i | i | i
O=S(=O)(c1ccc(Br)cc1Br)N1CCOCC1 | i | 5.1 | i | i | i | i
CC(C)(C)NCCOCCOc1ccccc1I | i | i | i | i | nt | nt
CC(=O)c1ccc(NC(=O)c2cnn3c(C(F)(F)F)cc(-c4ccco4)nc23)cc1 | i | 6.8 | i | i | i | i
O=C(c1ccco1)N1CCc2ccc(NC(=O)C3(c4ccccc4)CCOCC3)cc21 | i | 8.4 | i | i | i | i
COc1ccc(CCNc2cc(C)nc(Nc3cccnc3)n2)cc1 | i | i | i | i | nt | nt
Nc1cc2c(cc1[N+](=O)[O-])OCCO2 | i | i | i | i | nt | nt
CC(=O)Nc1ccc(C(=O)NCCNC(=O)Cc2ccc(F)cc2)cc1 | i | 5.5 | i | i | i | i
Cc1ccc(C(C)C)cc1OCCOCCNCCN(C)C | i | 5.1 | i | i | i | i
O=C(Nc1ccc(-c2nc3ccc(-c4nc5ccccc5o4)cc3[nH]2)cc1)C1CCCCC1 | i | 4.9 | i | i | i | i
CC1CCCCN1C(=O)/C=C/c1ccc(Cl)cc1 (configuration not stated) | i | i | i | i | nt | nt
SMILES | TEAD-YAP block | GPR151 ag | FBW7 activator | MITF primary | GPR151 confirm | GPR119 ag
CCOc1ccccc1NC(=O)c1ccccc1NS(=O)(=O)c1ccccc1 | i | 5.9 | i | i | i | i
CCOC(=O)c1ccccc1NC(=O)c1ccoc1C | i | i | i | i | nt | nt
Cc1ccc(OCc2nnc(SCC(=O)N3CCc4ccccc43)n2N)cc1C | i | i | i | i | nt | nt
COCCCC1CCN(Cc2nc(-c3ccccn3)no2)CC1 | i | 6.7 | i | i | i | i
O=C(O)COc1cccc(/C=N/NC(=O)Cn2nnc(-c3ccccc3Cl)n2)c1 | i | i | i | i | nt | nt
O=C(NCCc1ccc(Cl)cc1)c1ccc(CNc2nc(=S)[nH]c3ccccc23)cc1 | i | i | i | i | nt | nt
COc1ccc(C(=O)c2sc3nc(C)cc(-c4cccs4)c3c2N)cc1 | i | i | i | i | nt | nt
CCCCc1ccc(C2=N/C(=C\c3ccccc3)C(=O)O2)cc1 | i | 6.4 | i | i | i | i
COc1ccc(NC(=S)Nc2ccc(C#N)cc2)cc1 | i | i | i | i | nt | nt
CCCCOc1ccc(C(=O)N/C(=C/c2ccc(Cl)cc2)C(N)=O)cc1 | i | 9.8 | i | i | i | i
CCOCCOC(=O)C1=C(C)NC(=O)NC1c1cccc(Br)c1 (configuration not stated) | i | i | i | i | nt | nt
CCn1c(CCNC(=O)C(C)(C)C)nc2ccccc21 | i | 6.7 | i | i | i | i
COc1cc(C=Nc2ccc(F)cc2)ccc1OC(C)=O | i | i | i | i | nt | nt
COc1cc(/C=N/Nc2nnc(C(C)(C)C)c(=O)[nH]2)cc(OC)c1OC | i | 6.1 | i | i | i | i
CCOCCn1c(=NC(=O)C2CC2)sc2cc(S(C)(=O)=O)ccc21 | i | 8.7 | i | i | i | i
O=C(Oc1ccc(-c2ccccc2)cc1)N1CCOCC1 | i | 5.8 | i | i | i | i
COc1cccc(NC(=O)CCC2CCN(C(=O)c3ccc(-n4ccnc4)cc3)CC2)c1 | i | i | i | i | nt | nt
OCC1CCN(C2CCCN(C3CCN(c4cccc(Cl)c4)CC3)C2)CC1 (configuration not stated) | i | 5.1 | i | i | i | i
COc1ccc(S(=O)(=O)Nc2ccc3c(c2)n(C)c(=O)n3C)cc1 | i | i | i | i | nt | nt
O=C(NCCCN1CCOCC1)c1cc(S(=O)(=O)N2CCOCC2)ccc1Sc1ccc(Br)cc1 | i | 5.6 | i | i | i | i
CCN(CC)C1=NC(C(=O)OC)(C(F)(F)F)N=C(C)O1 (configuration not stated) | i | i | i | i | nt | nt
CC1CCN(C(=O)Nc2ccc(F)cc2)CC1 | i | 7.2 | i | i | i | i
CC(C(=O)Nc1ccccc1)N(c1ccccc1)S(C)(=O)=O (configuration not stated) | i | i | i | i | nt | nt
COC(=O)c1ccc(OCC(O)Cn2nc(C)cc2C)cc1 (configuration not stated) | i | i | i | i | nt | nt
O=C(CCS(=O)(=O)Cc1ccccc1)Nc1ccc2c(c1)OCO2 | i | i | i | i | nt | nt
SMILES | TEAD-YAP block | GPR151 ag | FBW7 activator | MITF primary | GPR151 confirm | GPR119 ag
COc1ccc(Cl)cc1NC(=O)c1cc(S(=O)(=O)N2CCCCCC2)ccc1F | i | 5.7 | i | i | i | i
COc1ccc2ccc(OC)c(/C=C3\NC(=O)N(Cc4ccc(Cl)cc4)C3=O)c2c1 | i | 4.9 | i | i | i | i
COCc1cc(C)nc2oc(C(=O)c3ccccc3)c(N)c12 | i | 5.7 | i | i | i | i
COCCn1c(SCc2cccc(Cl)c2)nc2c([nH]c3ccccc32)c1=O | i | 11 | i | i | i | i
CN(C)CCCN1C(=O)C(=O)/C(=C(\O)c2ccccc2)C1c1ccc(F)cc1 (configuration not stated) | i | i | i | i | nt | nt
c1ccc(N2CCCCC2)c(Nc2nc3ccccc3n3nnnc23)c1 | i | 6.0 | i | i | i | i
Nc1ccnn1-c1ccnc(Nc2ccc(N3CCOCC3)cc2)c1 | i | i | i | i | nt | nt
CCOC(=O)c1ccccc1NC(=O)n1ncc2cc(Cl)ccc21 | i | i | i | i | nt | nt
CC(=O)Nc1ccc(NC(=O)CSc2nnc(-c3ccncc3)n2N)cc1 | i | 5.5 | i | i | i | i
